# The full list was thinned out, with the strongest signals kept by preference.
# B1: LKPARMA (Neurospora crassa) (protein)
# chain: MSFHVTAEDARRIEVRDNRTILFARLRREDGEWNDASYELDQIIGNNDGHFQWGGGQNFTETAEDIRFHPKEGAAEQPILRARLRDCNGEFHDRDVNLTEIVENVNGEFQAKF
# B2: Regenerating Gene I (Homo sapiens), P05451 (protein)
# chain: MAQTSSYFMLISCLMFLSQSQGQEAQTELPQARISCPEGTNAYRSYCYYFNEDRETWVDADLYCQNMNSGNLVSVLTQAEGAFVASLIKESGTDDFNVWIGLHDPKKNRRWHWSSGSLVSYKSWGIGAPSSVNPGYCVSLTSSTGFQKWKDVPCEDKFSFVCKFKN
# Assays:
# Assay in all cases: glycan array binding signal (z-score within array); higher = stronger binding
# Conditions in all cases: glycan notation: IUPAC condensed, linker removed
# Fuc(a1-2)Gal(b1-3)GlcNAc = target: Fuc(a1-2)Gal(b1-3)GlcNAc
# How it was run: (§1)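 The binding signal is a Z-score computed within each array. Data were drawn from 3228 arrays in the Consortium for Functional Glycomics database, restricted to those with a known protein sequence. Scores were averaged over arrays of the same protein sequence at different concentrations or buffers, and over linkers, and negative values can be taken as non-binding.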
# [1] = target: Fuc(a1-3)[Gal(b1-4)]GlcNAc(b1-4)Gal(b1-4)[Fuc(a1-3)]GlcNAc
# How it was run: as §1
# [2] = target: Gal(b1-3)GlcNAc(b1-3)Gal(b1-4)Glc
# How it was run: as §1
# [3] = target: Gal(b1-3)GlcNAc(b1-3)Gal(b1-4)GlcNAc
# How it was run: as §1
# [4] = target: Gal(b1-3)[Fuc(a1-4)]GlcNAc
# How it was run: as §1
# [5] = target: Gal(b1-3)[Neu5Ac(a2-6)]GalNAc
# How it was run: as §1
# [6] = target: Gal(b1-3)[Neu5Ac(a2-6)]GlcNAc(b1-6)Gal(b1-4)Glc
# How it was run: as §1
# [7] = target: Gal(b1-3)[Neu5Ac(b2-6)]GalNAc
# How it was run: as §1
# [8] = target: Gal(b1-4)GalNAc(a1-3)[Fuc(a1-2)]Gal(b1-4)GlcNAc
# How it was run: as §1
# [9] = target: Gal(b1-4)GlcNAc(b1-6)Gal(b1-4)GlcNAc(b1-6)GalNAc
# How it was run: as §1
# Gal6S(b1-4)Glc = target: Gal6S(b1-4)Glc
# How it was run: as §1
# Glc(a1-6)Glc(a1-6)Glc = target: Glc(a1-6)Glc(a1-6)Glc
# How it was run: as §1
# Glc(b1-6)Glc = target: Glc(b1-6)Glc
# How it was run: as §1
# [10] = target: GlcNAc(b1-2)Man(a1-3)[GlcNAc(b1-2)Man(a1-6)]Man(b1-4)GlcNAc(b1-4)GlcNAc
# How it was run: as §1
# [11] = target: Neu5Ac(a2-3)Gal(b1-4)GlcNAc(b1-3)Gal(b1-4)GlcNAc
# How it was run: as §1
# [12] = target: Neu5Ac(a2-3)Gal(b1-4)[Fuc(a1-3)]GlcNAc(b1-3)Gal(b1-4)[Fuc(a1-3)]GlcNAc(b1-3)Gal(b1-4)[Fuc(a1-3)]GlcNAc
# How it was run: as §1
# [13] = target: Neu5Ac(a2-6)GalNAc(b1-4)GlcNAc
# How it was run: as §1
# [14] = target: Neu5Ac(a2-8)Neu5Ac(a2-8)Neu5Ac(a2-8)Neu5Ac(a2-3)[GalNAc(b1-4)]Gal(b1-4)Glc
# How it was run: as §1
# [15] = target: Fuc(a1-2)[GalNAc(a1-3)]Gal(b1-3)GlcNAc
# How it was run: as §1
# [16] = target: Fuc(a1-3)[GalNAc(b1-4)]GlcNAc
# How it was run: as §1
# Gal(a1-4)Gal(b1-4)Glc = target: Gal(a1-4)Gal(b1-4)Glc
# How it was run: as §1
# Gal(a1-4)GlcNAc = target: Gal(a1-4)GlcNAc
# How it was run: as §1
# [17] = target: Gal(b1-3)[Fuc(a1-4)]GlcNAc(b1-3)Gal(b1-3)[Fuc(a1-4)]GlcNAc
# How it was run: as §1
# [18] = target: Gal(b1-4)GlcNAc(a1-6)Gal(b1-4)GlcNAc
# How it was run: as §1
# Gal3S(b1-4)Glc = target: Gal3S(b1-4)Glc
# How it was run: as §1
# Gal4S(b1-4)GlcNAc = target: Gal4S(b1-4)GlcNAc
# How it was run: as §1
# GalNAc(a1-3)GalNAc = target: GalNAc(a1-3)GalNAc
# How it was run: as §1
# GlcA(b1-3)GlcNAc = target: GlcA(b1-3)GlcNAc
# How it was run: as §1
# [19] = target: GlcNAc(b1-2)Gal(b1-3)GalNAc
# How it was run: as §1
# GlcNAc(b1-3)Gal = target: GlcNAc(b1-3)Gal
# How it was run: as §1
# [20] = target: GlcNAc(b1-4)Gal(b1-4)GlcNAc
# How it was run: as §1
# [21] = target: GlcNAc(b1-4)[GlcNAc(b1-6)]GalNAc
# How it was run: as §1
# GlcNAc3Prop(b1-4)GlcNAc = target: GlcNAc3Prop(b1-4)GlcNAc
# How it was run: as §1
# Man(a1-3)[Man(a1-6)]Man = target: Man(a1-3)[Man(a1-6)]Man
# How it was run: as §1
# [22] = target: Man(a1-3)[Man(a1-6)]Man(a1-6)[Man(a1-2)Man(a1-3)]Man(b1-4)GlcNAc(b1-4)GlcNAc
# How it was run: as §1
# [23] = target: Neu5Ac(a2-3)Gal(b1-3)GlcNAc6S
# How it was run: as §1
# [24] = target: Neu5Ac(a2-3)Gal(b1-3)[Fuc(a1-4)]GlcNAc(b1-3)Gal(b1-4)[Fuc(a1-3)]GlcNAc
# How it was run: as §1
# [25] = target: Neu5Ac(a2-3)Gal(b1-4)[Fuc(a1-3)]GlcNAc(b1-6)[Gal(b1-3)]GalNAc
# How it was run: as §1
# [26] = target: Neu5Ac(a2-6)Gal(b1-4)GlcNAc(b1-2)Man(a1-3)[GlcNAc(b1-2)Man(a1-6)]Man(b1-4)GlcNAc(b1-4)GlcNAc
# How it was run: as §1
# [27] = target: Neu5Ac(a2-6)Gal(b1-4)GlcNAc(b1-2)Man(a1-3)[Neu5Ac(a2-6)Gal(b1-4)GlcNAc(b1-2)Man(a1-6)]Man(b1-4)GlcNAc(b1-4)GlcNAc
# How it was run: as §1
# [28] = target: Neu5Ac(a2-6)Gal(b1-4)GlcNAc(b1-2)Man(a1-6)[Gal(b1-4)GlcNAc(b1-2)Man(a1-3)]Man(b1-4)GlcNAc(b1-4)GlcNAc
# How it was run: as §1
# [29] = target: Neu5Ac(a2-6)Gal(b1-4)GlcNAc(b1-3)Gal(b1-4)[Fuc(a1-3)]GlcNAc(b1-3)Gal(b1-4)[Fuc(a1-3)]GlcNAc
# How it was run: as §1
# [30] = target: Neu5Ac(a2-8)Neu5Ac(a2-8)Neu5Ac(a2-3)Gal(b1-4)Glc
# How it was run: as §1
binder,measurement,setting,value
B1,glycan array binding signal (z-score),Fuc(a1-2)Gal(b1-3)GlcNAc,-0.25
same,glycan array binding signal (z-score),[1],-0.077
same,glycan array binding signal (z-score),[2],4.93
same,glycan array binding signal (z-score),[3],-0.249
same,glycan array binding signal (z-score),[4],-0.251
same,glycan array binding signal (z-score),[5],-0.234
same,glycan array binding signal (z-score),[6],5.09
same,glycan array binding signal (z-score),[7],-0.251
same,glycan array binding signal (z-score),[8],-0.149
same,glycan array binding signal (z-score),[9],-0.252
same,glycan array binding signal (z-score),Gal6S(b1-4)Glc,-0.252
same,glycan array binding signal (z-score),Glc(a1-6)Glc(a1-6)Glc,7.12
same,glycan array binding signal (z-score),Glc(b1-6)Glc,6.76
same,glycan array binding signal (z-score),[10],-0.251
same,glycan array binding signal (z-score),[11],-0.235
same,glycan array binding signal (z-score),[12],-0.212
same,glycan array binding signal (z-score),[13],-0.252
same,glycan array binding signal (z-score),[14],-0.248
B2,glycan array binding signal (z-score),Fuc(a1-2)Gal(b1-3)GlcNAc,0.417
same,glycan array binding signal (z-score),[15],-0.479
same,glycan array binding signal (z-score),[16],0.315
same,glycan array binding signal (z-score),Gal(a1-4)Gal(b1-4)Glc,3.58
same,glycan array binding signal (z-score),Gal(a1-4)GlcNAc,0.102
same,glycan array binding signal (z-score),[3],-0.537
same,glycan array binding signal (z-score),[17],-0.396
same,glycan array binding signal (z-score),[18],0.071
same,glycan array binding signal (z-score),Gal3S(b1-4)Glc,0.272
same,glycan array binding signal (z-score),Gal4S(b1-4)GlcNAc,0.291
same,glycan array binding signal (z-score),GalNAc(a1-3)GalNAc,-0.588
same,glycan array binding signal (z-score),Glc(a1-6)Glc(a1-6)Glc,-0.118
same,glycan array binding signal (z-score),GlcA(b1-3)GlcNAc,0.836
same,glycan array binding signal (z-score),[19],-0.206
same,glycan array binding signal (z-score),GlcNAc(b1-3)Gal,-0.215
same,glycan array binding signal (z-score),[20],2.18
same,glycan array binding signal (z-score),[21],1.91
same,glycan array binding signal (z-score),GlcNAc3Prop(b1-4)GlcNAc,-0.533
same,glycan array binding signal (z-score),Man(a1-3)[Man(a1-6)]Man,7.74
same,glycan array binding signal (z-score),[22],-0.594
same,glycan array binding signal (z-score),[23],-0.09
same,glycan array binding signal (z-score),[24],5.84
same,glycan array binding signal (z-score),[25],-0.128
same,glycan array binding signal (z-score),[26],-0.412
same,glycan array binding signal (z-score),[27],-0.473
same,glycan array binding signal (z-score),[28],-0.33
same,glycan array binding signal (z-score),[29],-0.304
same,glycan array binding signal (z-score),[30],-0.596

# — the supplement of paper PMC8728848
